Results on 40 compounds are retold here after PubChem BioAssay (NCATS).

Inconclusive results are not listed. Active and inactive are the calls of the source. The call rests on the fitted dose curve; in most records, active means well fitted curve in the direction sought with a large enough effect; inconclusive means small, poorly fitted or top-dose-only effect, or another doubt; inactive means no such curve, though single readings can be large or run the other way.

Thioredoxin reductase 1, cytoplasmic (Rattus norvegicus), sequence (O89049 whole entry, looked up): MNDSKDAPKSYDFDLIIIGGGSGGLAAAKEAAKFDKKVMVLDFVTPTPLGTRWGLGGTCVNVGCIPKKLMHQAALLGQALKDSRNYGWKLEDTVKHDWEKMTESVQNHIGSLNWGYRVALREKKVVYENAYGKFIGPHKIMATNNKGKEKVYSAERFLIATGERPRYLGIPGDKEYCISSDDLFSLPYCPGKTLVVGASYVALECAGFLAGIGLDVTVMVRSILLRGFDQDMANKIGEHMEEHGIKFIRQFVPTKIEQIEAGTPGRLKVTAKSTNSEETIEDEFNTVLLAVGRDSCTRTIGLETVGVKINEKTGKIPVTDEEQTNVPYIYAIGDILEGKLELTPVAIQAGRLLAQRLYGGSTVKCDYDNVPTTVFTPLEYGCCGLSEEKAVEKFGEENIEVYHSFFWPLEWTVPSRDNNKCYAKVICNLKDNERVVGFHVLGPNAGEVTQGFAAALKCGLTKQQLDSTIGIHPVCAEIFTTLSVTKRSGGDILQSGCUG

In the test the target is Thioredoxin reductase 1, cytoplasmic (Rattus norvegicus) (UniProt O89049). As to the kind of experiment: qHTS Assay for Substrates of Mammalian Selenoprotein Thioredoxin Reductase 1 (TrxR1) (AID 488772).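 Further: a drop in NADPH fluorescence below the no-compound background marks a TrxR1 substrate.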 The settings on record: purified TrxR1, NADPH consumption substrate assay; series mostly up to 57.1 µM. An excerpt:
The selenoprotein thioredoxin reductase (TrxR; EC 1.8.1.9) is a FAD containing homodimeric pyridine nucleotide-disulfide oxidoreductase with many cellular roles. Together with NADPH and its prime substrate thioredoxin (Trx), the enzyme forms the core of the Trx system. The mammalian Trx system exerts a wide spectrum of functions including redox regulation, antioxidant defense, regulation of transcription factors as well as support of cell growth and replication. Many of these functions involve the reduction of Trx, which may subsequently reduce a number of different substrates including ribonucleotide reductase, peroxiredoxins or NFkB. Mammalian TrxR itself also has a broad substrate specificity, reducing both protein and non-protein substrates, including low molecular weight compounds such as dehydroascorbate, lipoic acid, ubiquinone, and juglone. In addition, several drugs in clinical use for anticancer treatment are indeed known to target TrxR1.
This BioAssay is a validation of an NADPH fluorescence-based, dual-purpose qHTS rTrxR1 assay designed to find potential inhibitors and substrates of rTrxR1. For this particular BioAssay, actives are potential substrates. See related BioAssay for inhibitors data deposition.
Assay protocol: 2 uL of reagents (buffer in column 4 as negative control and 90 nM rTrxR1 in columns 1-3 and 5-48) were dispensed into Greiner black solid-bottom 1,536-well assay plates, followed by 1 uL of NADPH (400 uM final concentration) to each well. The plates were centrifuged at 1000 rpm for 15 seconds and subsequently incubated for 5 min at room temperature (~22 deg C) to allow for rTrxR1 reduction. Compounds (23 nL) were then transferred via Kalypsys pin tool equipped with 1536-pin array (10 nL slotted pins, V&P Scientific, San Diego, CA). In addition, a duplicate 2-fold serial dilution of the control compounds auranofin, a known gold-based TrxR1 inhibitor, and juglone (5-hydroxy-1,4-naphthoquinone), a natural TrxR1 substrate, were pin-transferred to columns 2 and 3, respectively. After incubation for 15 min at room temperature (~22 deg C), 1 uL of selenite (400 uM final concentration) were dispensed to each well. The plate was immediately transferred to a ViewLux high-throughput CCD imager (PerkinElmer), wherein kinetic measurements of NADPH fluorescence (Ex 340 nm, Em 450 nm) were acquired (8 minute kinetic read, see Table 1). Read 1 was utilized to assess the capacity of a compound to serve as an rTrxR1 substrate, i.e. a decrease in NADPH fluorescence compared to the no-compound background is an indication of a substrate behavior for that particular compound. For inhibitory activity of a compound, delta values, computed as the difference in fluorescence intensity between the first and last reads of an 8-minute time kinetic window, were used. All reagents were diluted in an assay buffer consisting of 50 mM Tris-HCl, pH 7.5, 2 mM EDTA, and 0.01% Tween-20.
Throughout the screen, reagent bottle and all liquid lines were made light-tight to minimize reagent degradation. All screening operations were performed on a fully integrated robotic system (Kalypsys, San Diego, CA) containing one RX-130 and two RX-90 anthropomorphic robotic arms (Staubli, Duncan, SC). Library plates were screened starting from the lowest and proceeding to the highest concentration, and a 'double-pinning' step of the highest concentration was required to access higher concentrations of compounds. Vehicle-only plates, with DMSO being pin-transferred to the columns 5-48, were inserted uniformly at the beginning and the end of each library in order to monitor and record any shifts in the background, which can be affected by reagent dispensers or loss in enzyme activity over time. Screening data were corrected, normalized, and concentration-effect relationships were derived by using publicly-available curve fitting algorithms developed in-house (http://ncgc.nih.gov/pub/openhts).
In the case of `Cc1ccc(Cl)c(Nc2ccccc2C(=O)O)c1Cl`, the compound was called inactive.
Regarding `c1ccc2c(c1)CCCC2C1=NCCN1` (stereo not given), the result was inactive.
In the case of `C[n+]1cc2c3c(ccc2c2ccc4cc5c(cc4c21)OCO5)OCO3` it was “inactive”; in that of `NS(=O)(=O)c1cc2c(cc1Cl)NC(C1CC3C=CC1C3)NS2(=O)=O` (stereo not given), “inactive”.
As for `COc1ccc([C@@H]2Sc3ccccc3N(CCN(C)C)C(=O)[C@@H]2OC(C)=O)cc1`, the call was inactive.
Take `CC(C)(Oc1ccc(CCNC(=O)c2ccc(Cl)cc2)cc1)C(=O)O`: the result was inactive.
On to `COCCc1ccc(OCC(O)CNC(C)C)cc1` (stereo not given), for which the compound was called inactive.
In the case of `CCN(CC)CCOCCOC(=O)C1(c2ccccc2)CCCC1`, the result was inactive.
Take `CC(=O)Nc1nnc(S(N)(=O)=O)s1`: the compound was classed as inactive.
In the case of `CN1CCN(CC(=O)N2c3ccccc3C(=O)Nc3cccnc32)CC1` it was “inactive”.
Regarding `Cc1ccc(/C(=C\CN2CCCC2)c2ccccn2)cc1`, the compound was classed as inactive.
Regarding `CN(C)CCN(Cc1cccs1)c1ccccn1`, the compound was classed as inactive.
In the case of `CC1=C(C)C(=O)C(CCCCC#CCCCC#CCO)=C(C)C1=O`, the compound was classed as inactive.
Take `COC(=O)C1=C(C)NC(C)=C(C(=O)OC(C)(C)CN(C)CCC(c2ccccc2)c2ccccc2)C1c1cccc([N+](=O)[O-])c1` (stereo not given): the compound was classed as inactive.
Consider `NC(N)=NC(=O)Cc1c(Cl)cccc1Cl`, for which the compound was called inactive.
As for `CCc1c(C)[nH]c2c1C(=O)C(CN1CCOCC1)CC2` (stereo not given), the compound was called inactive.
As for `Cc1nc2ccccn2c(=O)c1CCN1CCC(C(=O)c2ccc(F)cc2)CC1`, the result was inactive.
As for `CC(=O)OCC1=C(C(=O)O)N2C(=O)[C@@H](NC(=O)Cc3cccs3)[C@H]2SC1`, the outcome was inactive.
In the case of `COc1cc(Cc2cnc(N)nc2N)cc(OC)c1OC`, the compound was classed as inactive.
In the case of `Nc1nc(N)c2nc(-c3ccccc3)c(N)nc2n1`, the outcome was inactive.
As for `CC(C)COCC(CN(Cc1ccccc1)c1ccccc1)N1CCCC1` (stereo not given), the outcome was inactive.
Take `CN(C)CCOC(=O)COc1ccc(Cl)cc1`: the compound was called inactive.
In the case of `NC(=O)c1cn(Cc2c(F)cccc2F)nn1` it was “inactive”; in that of `CCOC(=O)C1=C(C)NC(C)=C(C(=O)OC)C1c1cccc([N+](=O)[O-])c1` (stereo not given), “inactive”; in that of `C[C@]12CCC(=O)C=C1CC[C@@H]1[C@@H]2CC[C@@]2(C)[C@H]1CC[C@]2(O)C(=O)CO`, “inactive”.
As to `NC(=O)N1c2ccccc2C=Cc2ccccc21`, the outcome was inactive.
As to `Fc1ccc(C(c2ccc(F)cc2)N2CCN(C/C=C/c3ccccc3)CC2)cc1`, the call was inactive.
Regarding `Cc1nnc(SCC2=C(C(=O)O)N3C(=O)[C@@H](NC(=O)Cn4cnnn4)[C@H]3SC2)s1`, the compound was called inactive.
As for `NCCCNCCSP(=O)(O)O`, the call was inactive.
With `CN1CCN(C2=Nc3ccccc3Oc3ccc(Cl)cc32)CC1`, the compound was classed as inactive.
`CC1=NS(=O)(=O)c2cc(Cl)ccc2N1`: the call was inactive.
Regarding `CCN(CC)CCNC(=O)c1cc(S(C)(=O)=O)ccc1OC`, the result was inactive.
On to `CN(C)C(=O)Oc1cccc([N+](C)(C)C)c1`, for which the compound was classed as inactive.
Regarding `CCN1CCc2nc(N)oc2CC1`, the result was inactive.
For the compound `COc1ccc(CN(CCN(C)C)c2ccccn2)cc1`, the result was inactive.
On to `CCN(CC)CCNC(=O)c1ccc(NC(C)=O)cc1`, for which the outcome was inactive.
As to `CN(C)C/C=C(/c1ccc(Br)cc1)c1cccnc1`, the outcome was inactive.
On to `CCCN1C[C@H](CSC)C[C@@H]2c3cccc4[nH]cc(c34)C[C@H]21`, for which the result was inactive.
In the case of `CCn1nc(C(=O)O)c(=O)c2cc3c(cc21)OCO3` it was “inactive”; in that of `CN(C)CCCN1c2ccccc2Sc2ccccc21`, “inactive”.
